Assay outcomes from PubChem BioAssay.
The list is not random: actives were taken first. Their share in the collection is about 1.8%.
GLP1R ag: agonists of human GLP-1 receptor | P43220 | HEK293 GLP-1R CRE-luciferase, luminescence, 4-6 h; cells express a hypersensitive GLP-1R form | Potency, µM (series often up to 45.6 µM), without a hit: top-dose activation, usual class: activators | 0.007% of 380,000 active | AID 624172; note: % of control where 0% means no effect
KAT2A inh: GCN5L2 (KAT2A) acetyltransferase inhibition | Potency, µM (series often up to 58.9 µM), inactives show at the highest dose activity change, negative = inhibition, hits mostly inhibitors | GCN5L2 HAT assay, ThioGlo1 CoA-SH fluorescence | 0.21% of 390,000 active; note: % is set by controls: 0 for no effect and ±100 for the full control effect
Target sequence (Q92830 whole entry, looked up): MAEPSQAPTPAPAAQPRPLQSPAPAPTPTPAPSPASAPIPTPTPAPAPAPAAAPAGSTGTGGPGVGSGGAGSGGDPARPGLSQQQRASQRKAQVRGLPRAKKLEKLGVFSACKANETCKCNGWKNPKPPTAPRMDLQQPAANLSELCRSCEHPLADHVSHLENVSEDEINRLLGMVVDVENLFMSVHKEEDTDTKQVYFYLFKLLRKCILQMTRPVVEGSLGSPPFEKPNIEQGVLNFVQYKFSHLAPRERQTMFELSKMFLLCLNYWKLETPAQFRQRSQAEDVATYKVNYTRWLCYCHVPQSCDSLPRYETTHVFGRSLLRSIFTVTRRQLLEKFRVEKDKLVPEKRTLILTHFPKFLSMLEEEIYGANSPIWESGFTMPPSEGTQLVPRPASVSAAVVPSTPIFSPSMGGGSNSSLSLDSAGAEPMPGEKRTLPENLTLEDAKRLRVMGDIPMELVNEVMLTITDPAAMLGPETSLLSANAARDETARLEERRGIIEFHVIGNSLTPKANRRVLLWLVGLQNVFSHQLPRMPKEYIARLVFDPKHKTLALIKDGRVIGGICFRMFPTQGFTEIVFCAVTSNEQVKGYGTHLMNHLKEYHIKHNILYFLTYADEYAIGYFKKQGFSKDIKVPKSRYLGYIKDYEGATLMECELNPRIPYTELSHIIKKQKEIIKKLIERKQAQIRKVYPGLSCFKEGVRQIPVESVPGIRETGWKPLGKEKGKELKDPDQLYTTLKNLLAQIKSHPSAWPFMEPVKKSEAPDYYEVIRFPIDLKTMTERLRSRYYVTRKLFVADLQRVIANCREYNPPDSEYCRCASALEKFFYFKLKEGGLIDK
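GCN5L2 (20 nM) in 50mM HEPES pH 7.5, 0.1mM EDTA, 0.01% Tween-20 preincubated 15 min with compounds at room temperature. Reaction started with H3(1-25) 75uM, acetyl-CoA 70uM, ThioGlo1 50uM; CoA-thiol fluorescence (Ex340/Em540) read at 0 and 20 min.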
GLP1R cytotox: cytotoxicity in counter-screen for GLP-1R inverse agonists | Potency, µM (titrated, usually from 38.3 µM), for the others: top-dose activity change, negative = inhibition, actives largely listed as inhibitors | HEK293 cAMP-luciferase reporter cells, luminescence, 24 h | 0.13% of 410,000 active;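 note: loss of luciferase light is scored as toxicity; % is set by controls: 0 for no effect and ±100 for the full control effect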
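Compound-treated cells are incubated 24 hr at 37 deg C under 5% CO2 after a 12 hour attachment period, then luciferase detection reagent is added and luminescence is measured following 12 min at room temperature; lowered signal indicates toxicity.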
RGS4 inh: blocks human RGS4-accelerated GTP hydrolysis. P49798. Transcreener GDP fluorescence polarization, RGS4-accelerated GTP hydrolysis. Potency, µM (titrated, usually from 114 µM), for the others: at the highest dose activity change, negative = inhibition, most hits filed as inhibitors. 0.039% of 390,000 active; note: % is set by controls: 0 for no effect and ±100 for the full control effect; nearly all actives have a fitted effect of over 75% in size
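MLSMR compounds (23 nl, pin-transferred) preincubated 10 min at room temperature with a 500nM (2x) first reagent, then RGS4 at 900nM (2x) plus Transcreener GDP mix added; fluorescence polarization (620/688 nm) read before and after 90 min at 30 °C.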
PTHR1 ag: PTHR1 (human) receptor agonism | Q03431 | HEK293 GP2 PTHR1 cells, GloSensor cAMP luminescence, 1 h | Potency, µM (doses to about 115 µM), without a hit: top-dose activation, actives largely listed as activators | 0.075% of 410,000 active; note: nearly all actives have a fitted effect of over 55% in size
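HEK-293-derived GP2 cells expressing PTHR1 and a GloSensor cAMP reporter, 3,000/well, plated overnight, given luciferin plus IBMX (each 0.5 mM as added) for 1 h at 37 °C, then compound for 1 h at 37 °C. Luminescence was read after 15 min at room temperature.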
GLP-1R inv ag: acts as inverse agonist at human GLP-1 receptor | Potency, µM (series often up to 38.3 µM), without a hit: top-dose activity change, negative = inhibition, actives largely listed as inhibitors | P43220 | 1.6% of 410,000 active | HEK293 GLP-1R CRE-luciferase, luminescence, 24 h; GLP-1R form is constitutively active; note: % is set by controls: 0 for no effect and ±100 for the full control effect; nearly all actives have a fitted effect of over 55% in size
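Seeding at 200 cells/uL, 12 h culture, 24 hr compound treatment, then luciferase reagent and a luminescence read; cells are HEK293 stably expressing a constitutively active GLP-1R plus cAMP-responsive luciferase.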
Starred values were filed as active, the others as inactive; i = inactive; ? = inconclusive; . = no result shown; [ ] = dose if it differs, or a comment. Calls come from the whole dose curve; as a rule, active = well fitted curve in the direction sought with a large enough effect; inconclusive = small, poorly fitted or top-dose-only effect, or another doubt; inactive = no such curve, though single readings can be large; an effect the other way counts as inactive or inconclusive. Potency is the fitted concentration of half-maximal effect.

SMILES	GLP1R ag	KAT2A inh	GLP1R cytotox	RGS4 inh	PTHR1 ag	GLP-1R inv ag
CCNc1ncc2nc(-c3cccc(C#N)c3)c(=O)n(C)c2n1	.	35.5µM*	.	.	.	.
O=C(CCn1cnc2onc(-c3ccc(F)cc3)c2c1=O)Nc1cccc(C(F)(F)F)c1	.	-5.7%	-17.8%	-0.2%	-42.8%	?
Cc1ccc(/C=N/N(C)S(=O)(=O)c2ccc(C)cc2)cc1	6.8%	-2.7%	6.7%	13.3%	-74.1%	10µM*
COc1cc(CNC(=O)c2ccc3nc(CCc4ccccc4)oc3c2)cc(OC)c1OC	.	-2.0%	1.8%	-9.6%	-3.3%	11.2µM*
COc1ccc(/C=C/c2ccccc2)cc1C1C2C=CCCC2(C)C(=O)N1Cc1ccccc1 (stereo not given)	.	.	.	-7.1%	.	.
Cc1ccc(S(=O)(=O)N(CC(=O)N2CCc3ccccc3C2)c2ccc(Cl)c(Cl)c2)cc1	-3.1%	-4.8%	-0.6%[1.53 µM]	4.2%	-27.2%	?
O=C(Nc1cccc2nsnc12)c1cc2c(cc1Cl)Sc1nccn1S2(=O)=O	-2.3%	.	30.5%	?	-0.7%	2.8%
O=C1NC[C@H](CCCCN2C[C@H](Cc3ccc(O)cc3)N(Cc3ccccc3)C(=O)C2=O)N(CC2CCCCC2)C1=O	-1.1%	.	4.9%	.	?	13.2%
CCOc1ccc(C(=O)N(Cc2cc(OC)c(OC)c(OC)c2)c2ccccn2)cc1	.	-6.3%	5.2%	4.7%	-8.7%	-8.0%
COc1ccc(OC)c(CN2C(=O)CSCC2(C)C(=O)NC(C)C)c1 (stereo not given)	.	.	3.6%	.	i	14.9%
Cc1cc(N2CCN(C)CC2)nc2ccc(NC(=S)NCc3cccs3)cc12	2.0%	-4.9%	?	-42.4%	i	1µM*
Cc1cccc(NC(=O)Cn2c(=O)n(Cc3nc(-c4ccccc4)no3)c(=O)c3ccccc32)c1	.	0.7%	-1.4%	17.8%	-1.6%	-17.4%
OCCN1CCN(C2CCC(c3ccc(F)cc3)c3ccc(F)cc32)CC1 (stereo not given)	0.9%	.	?	-29.7%	-22.5%	2µM*
Cc1cc(-c2ccccc2)nc(N(C)NC(=O)c2cccc(C(F)(F)F)c2)c1S(C)(=O)=O	3.7%	-10.2%[0.501 µM]	6.4%	-36.7%[11.4 µM]	i	14.9%
COc1ccc(N(Cc2ccccc2)S(=O)(=O)c2cccc(C(=O)NC3=NCCS3)c2)cc1	-2.6%	-14.6%	-28.2%	-20.0%	i	10µM*
CN(CC(=O)Nc1ccc(F)cc1)C(=O)c1cn(-c2ccccc2)nc1-c1cccs1	-1.3%	-6.4%	6.4%	-16.8%	-27.9%	?
CN(Cc1ccccc1)C(=O)CSc1nnc(-c2cccc(Cl)c2)o1	.	-9.5%	5.5%	-22.1%	-17.9%	10µM*
Cc1cc(-c2ccccc2)nc(Oc2cccc(C(F)(F)F)c2)c1S(C)(=O)=O	7.2%	-17.3%	7.1%	-14.9%	i	10µM*
N#Cc1ccc(C(=O)N2CCCCC2c2cc(C(=O)Nc3cccc(C#N)c3)no2)cc1 (stereo not given)	-4.0%	.	2.3%	.	i	0.5%
O=C(OCc1ccccc1)N1CCC2CC1c1cc(NCCc3ccccc3)ccc12 (stereo not given)	-4.5%	.	21.6%	-13.0%	i	11.2µM*
CCOc1ccc(-c2cn3c(n2)sc2cc(C(=O)NC(C)C45CC6CC(CC(C6)C4)C5)ccc23)cc1 (stereo not given)	.	-1.8%	-6.2%	18.9%	?	1.9%
Cc1cccc(NC(=S)NCc2cccn2C)c1	-5.7%	-10.4%	-10.0%	5.1%	-21.9%	0.0%
Cc1ccc2nc(SCC(=O)NC3CCCc4ccccc43)[nH]c2c1 (stereo not given)	-1.4%	39.3%	-9.1%	3.3%	-12.6%	8.91µM*
O=C(Nc1cccc(Cl)c1)c1ccc(NCCCN2CCOCC2)c([N+](=O)[O-])c1	-9.7%	-4.5%	-10.3%	5.4%	-37.7%[57.5 µM]	5.01µM*
CCCOC(=O)/C(=C\C=C\c1ccccc1)NC(=O)c1ccccc1	21.6%	0.4%	9.7%	8.8%	i	2.51µM*
SMILES	GLP1R ag	KAT2A inh	GLP1R cytotox	RGS4 inh	PTHR1 ag	GLP-1R inv ag
Cc1oc(-c2ccc3c(c2)OCCO3)cc1C(=O)NC(Cc1ccccc1)C(=O)O (stereo not given)	-1.2%	-5.5%	-1.2%	?	i	34.0%
CCN(CC)c1ccc(NC(=O)CN2CCN(c3ccc(F)cc3)CC2)cc1	-1.1%	-0.6%	-3.2%	-34.7%	-14.0%	10µM*
CN1CCN(CC2(O)CCN(S(=O)(=O)c3ccc(Cl)cc3)CC2)CC1	4.3%	1.5%	15.2%	12.6%	i	0.891µM*
C=CCC1(CC=C)CCCN1C(=O)c1cc(COc2cccc(C(F)(F)F)c2)on1	3.6%	-12.4%	-4.6%	-0.7%	-72.1%	10µM*
COc1c2occc2c(OC(C)=O)c2c(=O)cc(C)oc12	9.8%	-4.0%	-15.1%	3.0%	i	10µM*
C=CC[C@@H](CC(=O)N(CCO)Cc1ccccc1)C(=O)N[C@H](C)COC(=O)[C@@H](CC=C)Cc1ccc(F)cc1	-5.4%	-1.6%	-25.1%	0.4%	-94.9%	-16.4%
COc1ccc(C2CC(c3ccccc3)Oc3c(C)ccc(C(C)C)c32)cc1 (stereo not given)	.	.	.	-0.4%	.	.
C=CCN1C(=O)C(CC(=O)Nc2ccc(OCCC)cc2)N(CCCN2CCN(Cc3ccccc3)CC2)C1=S (stereo not given)	0.1%	-12.9%	?	6.8%	i	2.51µM*
O=C(NCCc1cccs1)C(c1ccccc1)c1ccccc1	5.1%	-3.8%	-21.8%	5.3%	i	?
CCn1nc(C)c2c(-c3ccccc3)cc(=O)n(C(C)C(=O)Nc3cc(C)ccc3C)c21 (stereo not given)	.	-14.1%	26.3%	27.9%	-6.0%	12.1%
COc1ccc(SC[C@H](Cc2ccccc2)N2CC[C@@H](C)CCC2=O)cc1	10.8%	-5.6%	21.2%	11.2%	-33.6%	?
Cc1nn(Cc2cccc(F)c2)c(C)c1NC(=O)c1c(Cl)cnn1C	-4.7%	0.9%	-14.1%	-3.4%	10.8%	-0.4%
CCCCCC1CC1C(=O)N/N=C/c1ccc(N(C)C)cc1 (stereo not given)	11.6%	-8.3%	-6.6%	9.4%	-11.0%	7.94µM*
CCN1CCN(c2ccc(Nc3ccnc4ccccc34)cc2)CC1	-4.6%	1.8%	-16.5%	10.1%	?	3.55µM*
CCc1ccccc1NC(=O)C1CCCN(c2cnccn2)C1 (stereo not given)	.	1.0%	-5.1%	-1.2%	i	1.9%
COc1ccc(N2CCN(c3ncnc4scc(-c5ccc(F)cc5)c34)CC2)cc1	0.6%	-17.3%	-11.1%	30.4%	-15.1%	?
